# KCNH2 3.1 inh: inhibitors of human KCNH2 3.1 potassium channel isoform | AID 720553 | activity change, % (tested at about 1.8 µM) | 340,000 compounds, 0.95% hits | U2OS KCNH2 3.1, thallium flux FluxOr; stronger effect = lower value;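 active = maximum activity change below -70%; inconclusive = maximum activity change from -70% to -50%; inactive = maximum activity change above -50%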;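 also: thallium influx rate constant from kinetic fluorescence after stimulation buffer; % is scaled to controls: 0 for no effect and ±100 for the full control effect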
#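 We transduce U2OS cells with the mutant 3.1 virus, culture them overnight, load FluxOr with Red40 quencher for 45 min, then add stimulation buffer and read kinetically for 2 min to derive a normalized rate constant.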
# PLK1 PBD block: inhibitors of human PLK1 polo-box domain binding; 360,000 compounds, 2.8% hits; Potency, µM, without a hit: max response, negative = inhibition, usual class: inhibitors; Plk1 PBD binding of FITC phosphopeptide, fluorescence polarization; AID 720504; P53350; also: potency is read from the fitted curve at half-maximal effect; series mostly up to about 57 µM; % is scaled to controls: 0 for no effect and ±100 for the full control effect; nearly all actives have a fitted effect of over 65% in size
# MBNL1-CUG inh: inhibitors of human MBNL1 binding to CUG repeat RNA. 280,000 compounds, 0.036% hits. Potency, µM (top dose mostly 57.5 µM), without a hit: at the top dose activity change, negative = inhibition, actives largely listed as inhibitors. TR-FRET MBNL1-His/biotin-(CUG)12 binding, 665/545 ratio. AID 2675; active = well fitted inhibition curve with a large enough effect in the signal ratio, with a control signal flat, not every such curve was filed as active; inconclusive = small, poorly fitted or top-dose-only effect, or effect the other way, or a change in a side signal; inactive = no such curve, though single readings can be large or run the other way; the % refers to the signal ratio; also: potency is read from the fitted curve at half-maximal effect; % is scaled to controls: 0 for no effect and ±100 for the full control effect
#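 Inhibition of protein-RNA binding appears as loss of TR-FRET between terbium anti-His antibody on MBNL1-His and streptavidin-XL665 on biotin-(CUG)12. Activity is normalized to buffer-only and uninhibited-complex controls.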
# KCNH2 WT inh: KCNH2 (human, wildtype) channel inhibition | U2OS, BacMam KCNH2, thallium flux FluxOr; stronger effect = lower value | activity change, % at 1.84 µM | 340,000 compounds, 0.37% hits | AID 720551;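 active = maximum activity change below -70%; inconclusive = maximum activity change between -70% and -50%; inactive = maximum activity change above -50%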; also: % is scaled to controls: 0 for no effect and ±100 for the full control effect
# Target sequence (Q12809 whole entry, looked up): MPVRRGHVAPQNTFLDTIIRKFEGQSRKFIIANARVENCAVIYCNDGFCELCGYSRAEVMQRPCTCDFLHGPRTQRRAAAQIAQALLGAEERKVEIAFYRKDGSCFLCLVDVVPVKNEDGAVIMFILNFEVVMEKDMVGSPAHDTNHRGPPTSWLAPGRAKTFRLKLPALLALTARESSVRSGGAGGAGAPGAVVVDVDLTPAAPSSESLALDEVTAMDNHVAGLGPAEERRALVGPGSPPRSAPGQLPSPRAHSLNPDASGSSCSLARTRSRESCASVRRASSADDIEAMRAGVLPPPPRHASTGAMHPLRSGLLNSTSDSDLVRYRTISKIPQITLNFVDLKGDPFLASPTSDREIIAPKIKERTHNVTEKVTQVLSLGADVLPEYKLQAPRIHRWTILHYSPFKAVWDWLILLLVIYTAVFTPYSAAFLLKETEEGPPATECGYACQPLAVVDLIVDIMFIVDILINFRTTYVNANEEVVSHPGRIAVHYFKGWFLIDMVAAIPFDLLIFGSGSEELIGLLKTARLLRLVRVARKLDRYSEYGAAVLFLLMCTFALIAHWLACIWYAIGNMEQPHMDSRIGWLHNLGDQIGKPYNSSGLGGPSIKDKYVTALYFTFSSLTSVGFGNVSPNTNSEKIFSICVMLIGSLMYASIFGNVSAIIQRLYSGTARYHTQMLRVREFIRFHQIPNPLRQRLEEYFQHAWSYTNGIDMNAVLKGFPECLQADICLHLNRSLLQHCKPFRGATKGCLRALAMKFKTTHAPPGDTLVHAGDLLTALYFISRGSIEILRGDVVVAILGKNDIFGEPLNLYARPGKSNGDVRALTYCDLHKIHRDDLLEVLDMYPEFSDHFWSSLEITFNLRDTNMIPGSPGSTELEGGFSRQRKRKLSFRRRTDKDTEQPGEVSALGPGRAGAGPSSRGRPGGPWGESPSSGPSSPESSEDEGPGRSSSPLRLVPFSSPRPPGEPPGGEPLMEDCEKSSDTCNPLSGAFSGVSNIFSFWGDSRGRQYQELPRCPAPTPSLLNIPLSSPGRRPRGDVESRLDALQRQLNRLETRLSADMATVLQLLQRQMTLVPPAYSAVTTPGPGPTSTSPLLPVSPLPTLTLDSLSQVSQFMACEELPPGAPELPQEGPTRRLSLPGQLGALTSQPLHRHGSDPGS
#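 U2OS cells transduced with wild-type KCNH2 virus are loaded with FluxOr dye for 45 min, and thallium flux is measured in kinetic reads before and after stimulation buffer. Rate constants are normalized to DMSO controls.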
# CBFb-RUNX1 inh: blocks binding between human CBF-beta and RUNX1; 230,000 tested, under 10 active; Potency, µM (top dose mostly 59.8 µM), for the others: at the top dose activity, negative = inhibition, actives largely listed as inhibitors; AlphaScreen CBFb-His/RUNX1-biotin binding, biochemical; Q01196+Q13951; also: % of control where 0% means no effect
#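 CBF-beta (His) and RUNX1 (biotin), 30 nM each; 20 min preassociation; + compound, 15 min; + beads 50 ng each (Ni, streptavidin), 90 min; RT; AlphaScreen read.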
# VDR inhibitor: blocks the human vitamin D receptor | Potency, µM, for inactives: max response, negative = inhibition, actives largely listed as inhibitors | VDR-SRC2-3 peptide fluorescence polarization, 2 h | AID 504847 | 400,000 compounds, 0.93% hits; also: potency is read from the fitted curve at half-maximal effect; % is scaled to controls: 0 for no effect and ±100 for the full control effect
#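 FP read-out; VDR + SRC2-3 coactivator peptide; 23 nl compound by pintool; 2 h RT incubation; reagents held at 4 deg C, protected from light.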
# Numbers without * were called inactive; ? = inconclusive; / = not tested or not shown; ! = a repeat was not active; [ ] = dose if it differs, or a comment. The list is not random: actives were taken first. Their share in the collection is about 3.8%. Unless noted, calls follow the shape of the dose curve; as a rule, active = well fitted curve in the direction sought with a large enough effect; inconclusive = small, poorly fitted or top-dose-only effect, or another doubt; inactive = no such curve, though single readings can be large; an effect the other way counts as inactive or inconclusive.
SMILES,KCNH2 3.1 inh,PLK1 PBD block,MBNL1-CUG inh,KCNH2 WT inh,CBFb-RUNX1 inh,VDR inhibitor
Cc1ccc(C)c(NC(=O)CSc2nc(N)c(NC(=O)c3cccs3)c(=O)[nH]2)c1,-2.8,-13.1%,-19.8%,-6.5,1.9%[2.36 µM],-11.8%
Cc1ccc(O)c(-c2ccnc3cc(-c4ccc(Cl)cc4)nn23)c1,/,/,/,/,/,-8.1%
C=CCOC(=O)/C(=C/c1cccc2ccccc12)NC(=O)c1ccccc1,-25.4,-1.6%,0.4%,-274.7*,-10.5%,-16.7%
COc1ccc(/C=C(\NC(=O)c2ccc([N+](=O)[O-])cc2)C(=O)NCCCn2ccnc2)cc1,-35.5,-9.6%,?,-111.3*,/,-21.8%
Cc1ccc(C(=O)n2nc(C)c(S(=O)(=O)N3CCCCCC3)c2C)cc1,/,/,/,/,/,13.0%
Cc1ccc(Cl)cc1N1CCN(C(=O)c2cn(C)c3ccc(S(=O)(=O)N4CCC(C)CC4)cc3c2=O)CC1,/,/,/,/,/,-6.1%
Cc1ccccc1Nc1cc(C(=O)NC2CCCC2)c2ccccc2n1,/,/,/,/,/,-17.4%
CC(=O)/C(=N\Nc1ccc(Cl)cc1)Sc1nnc(-c2ccccc2)n1-c1ccccc1,5.3,-15.2%,?,-2.0,-8.5%,-6.7%
COc1ccc(C2CC(=O)c3ccccc3O2)cc1 (stereo unspecified),10.1,?,20.8%,0.1,4.4%[2.36 µM],-24.7%
CC1(C)CC(=O)C(C(=O)/C=C/c2ccco2)C(=O)C1,-4.8,9.47µM*,-5.1%,/,-10.7%,?
CCCOC(=O)N1CCN(/[N+]([O-])=N/Oc2ccc([N+](=O)[O-])cc2[N+](=O)[O-])CC1,/,/,/,/,-9.7%,?
COc1cc(/C=C/C(C)=O)cc(OC)c1OC,-4.2,29.9µM*,-4.7%,-16.4,-3.5%,-11.6%
CC1Cc2ccccc2N1C(=O)CSc1nnc(NC(=O)Cc2cccs2)s1 (stereo unspecified),-3.0,29.9µM*,9.2%,4.4,-5.1%,8.7%
Cn1c(=O)n(Cc2ccccc2Cl)c(=O)c2c1nc1n2CCN1c1ccccc1,/,/,/,/,/,-7.4%
CC(C)c1ccc(NC(=O)C(NS(=O)(=O)c2ccc3c(c2)CCC(=O)N3)c2ccccc2)cc1 (stereo unspecified),/,/,/,/,/,11.7%
CC(C)(C)n1cnc2cc(NCc3ccc(Br)cc3)ccc21,-95.7*,21.2µM*,-3.6%,23.0,/,?
O=C(O)CN1C(=O)/C(=C\c2cc(Br)ccc2OCc2ccccc2F)SC1=S,0.9,18.9µM*,-1.3%,-8.5,/,?
COc1ccc(C)c(-n2c(N)cc(=O)n(Cc3ccccc3)c2=O)c1,-81.6*,-14.0%,/,-10.3,6.7%,-24.6%
COc1ccc(-c2ccnc(SCC(=O)c3ccc(OC)c(OC)c3)n2)cc1,-106.5*,-11.7%,10.7%,-12.2,-0.3%,-4.3%
Cc1ccc(NC(=S)N(CCCN2CCOCC2)Cc2cccs2)c(C)c1,-6.4,18.9µM*,/,-1.9,7.9%,-3.1%
O=C(CSc1cn(CC(=O)N2CCCC2)c2ccccc12)Nc1cc(C(F)(F)F)ccc1Cl,/,/,/,/,/,1.7%
COc1ccccc1NC(=O)c1cc2cc3ccc(OC)c(Cl)c3nc2s1,/,/,/,/,/,0.7%
C=CCSc1nccc(=O)[nH]1,-6.4,13.4µM*,/,1.0,6.2%,?
CC(C)Oc1ccc(CN2CCC(n3nccc3NC(=O)CCc3ccccc3)CC2)cc1,-105.7*,-6.7%,-3.4%,-31.7,/,-13.4%
CC(=O)c1cccc(S(=O)(=O)NC2CCSc3ccccc32)c1 (stereo unspecified),16.4,26.7µM*,-3.3%,1.6,/,-9.9%
SMILES,KCNH2 3.1 inh,PLK1 PBD block,MBNL1-CUG inh,KCNH2 WT inh,CBFb-RUNX1 inh,VDR inhibitor
O=C(c1ccc(Cl)cc1)C1CCCN(Cc2cccn2-c2ccccn2)C1 (stereo unspecified),-104.5*,-4.7%,2.7%,-108.9*,2.0%,7.5%
O=c1[nH]c(C2CCN(S(=O)(=O)c3ccccc3)CC2)nc2c1nnn2Cc1ccccc1,-16.2,23.8µM*,-14.7%,6.2,5.0%,-29.6%
CCOc1cccc(C2c3c(oc4cc(C)c(C)cc4c3=O)C(=O)N2c2nc(C)c(C)s2)c1 (stereo unspecified),/,/,/,/,/,18.9%
Cc1ccc(C(NC(=O)N2CCOCC2)C(Cl)Cl)cc1F (stereo unspecified),25.5,26.7µM*,-10.2%,0.5,1.0%,-2.0%
CC(NCc1ccc(OCc2ccc(Cl)cc2)cc1)C(O)c1ccccc1 (stereo unspecified),-33.7,-4.5%,-12.7%,26.9,3.9%,-7.3%
Cc1ccc(C(=O)N2CCN(c3ccccn3)CC2)cc1,-9.0,-7.8%,-0.4%,-1.1,2.1%,-11.3%
N#CC1=C2SCN(C3CCCCC3)CN2C(=O)CC1c1ccc(F)cc1 (stereo unspecified),/,/,/,/,/,17.8µM*
CCOC(=O)c1nnc2cc(-c3ccccc3)nn2c1C,4.0,-7.6%,?,4.8,-6.2%,14.5%
COc1cc(C(=O)O/N=C2\C=CC(=O)C(C)=C2)cc(OC)c1OC,18.3,21.2µM*,?,-2.9,1.4%,?
CC(CCC(=O)O)C1CCC2C3CC[C@H]4CC(O)CC[C@@]4(C)C3C=C[C@]12C (stereo partly specified),/,/,/,/,12.0%,28.2µM*
COc1ccc(CN(Cc2ccccc2)C(=O)c2cccc(C#N)c2)cc1COc1ccc(NC(C)=O)cc1,/,/,/,/,/,-10.7%
Cc1ccc([C@H]2N[C@]3(CCCN(Cc4cccn4C)C3=O)[C@H]3C(=O)N(Cc4ccccc4)C(=O)[C@@H]23)cc1,-30.9,4.8%,/,-71.1*,/,/
Cc1nn(CCC(=O)NCc2cccc(Br)c2)c(=O)c2nn(-c3ccccc3)c(C)c12,/,/,/,/,/,-6.2%
CCc1nn2c(=O)cc(COc3ccc(NC(=O)c4ccco4)cc3)nc2s1,-10.3,26.7µM*,7.6%,4.7,/,-8.7%
CCCCS(=O)(=O)N1CCc2nc(-c3ccccc3)c3c(c2C1)CO[C@@H](C)C3,/,/,/,/,-7.6%[13.1 µM],/
CC(=O)NC(C)CCc1ccccc1 (stereo unspecified),-2.8,0.0%,1.9%,-13.2,2.5%,9.2%
Cc1ccc2cc(C3CC(c4ccco4)=NN3C(=O)CCC(=O)O)c(Cl)nc2c1 (stereo unspecified),1.8,?,-3.8%,-2.5,14.2%,31.6µM*
CC(=O)NC(CCS(C)(=O)=O)C(=O)Nc1cc(C)on1 (stereo unspecified),9.9,-2.9%,-11.1%,-3.8,-0.4%,-27.5%
O=c1cc(-c2ccccc2)[nH]c2cc(Cl)ccc12,15.1,-3.8%,8.1%,-3.0,-5.3%[89.1 µM],79.4µM*!

# Screens (PubChem BioAssay)
